From PubChem BioAssay (Tox21)
Inconclusive results are not listed. Calls of active or inactive are those of the source. Unless noted, calls come from the whole dose curve; as a rule, active = well fitted curve in the direction sought with a large enough effect in the repeat runs; inconclusive = weak or mixed curves; inactive = no such curve, though single readings can be large; an effect the other way counts as inactive or inconclusive.

Legend:
[1] = qHTS assay to identify small molecule antagonists of the retinoid acid receptor (RAR) signaling pathway - cell viability counter screen (AID 1159551); note: nearly all actives have a fitted effect of over 35% in size
In short: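 C3RL4 cells were seeded overnight at 37 C, then treated with compounds plus 1 uM (final) retinol for 6 h at 37 C. Viability was read as ATP by CellTiter-Glo luminescence after 30 min at room temperature.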

[2] = qHTS assay to identify small molecule antagonists of the retinoic acid receptor (RAR) signaling pathway (AID 1159552; note: nearly all actives have a fitted effect of over 50% in size)
In short: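 RARE-luc C3RL4 cells; cpds + 1 uM (final) retinol, 6 hr, 37 C/5% CO2; luciferase reagent, 30 min RT, luminescence readout. Inhibitors of retinol-driven signal scored.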

[3] = qHTS assay to identify small molecule agonists of the retinoic acid receptor (RAR) signaling pathway (AID 1159553)
In short: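 C3RL4 cells carrying a RARE luciferase reporter were plated overnight at 37 C, then exposed to compounds in DMSO for 6 hr at 37 C and 5% CO2. Luminescence was read 30 min after luciferase reagent addition at room temperature.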

[4] = qHTS assay to identify small molecule antagonists of the estrogen related receptor (ERR) signaling pathway from Tox21 library - cell viability counter screen (AID 1224834); note: nearly all actives have a fitted effect of over 30% in size
In short: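 ERR reporter cells were plated 6 h before compound addition, then exposed to test compounds in DMSO for 17.5 h at 37 C. Viability was read as CellTiter-Fluor fluorescence after a 30-minute incubation at 37 C.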

[5] = target: Luciferin 4-monooxygenase (Photinus pyralis) (UniProt P08659); assay: qHTS assay to identify small molecule inhibitors of firefly luciferase (AID 1224835); note: nearly all actives have a fitted effect of over 25% in size
In short: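 Quantitative HTS format; KM concentrations of both substrates. Purified P. pyralis FLuc activity quantified from luminescence images.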

[6] = qHTS assay to identify small molecule agonists of the constitutive androstane receptor (CAR) signaling pathway - cell viability counter screen (AID 1224836); note: nearly all actives have a fitted effect of over 45% in size
In short: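 HepG2 cells stably carrying hCAR and a CYP2B6-2.2kb reporter were plated 4 h, then given compounds at 15 concentrations plus PK11195 (final 0.75 uM). After 23 h at 37 C, viability was read by CellTiter-Fluor fluorescence.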

[7] = qHTS assay to identify small molecule antagonists of the constitutive androstane receptor (CAR) signaling pathway - cell viability counter screen (AID 1224837); note: nearly all actives have a fitted effect of over 45% in size
In short: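 HepG2 cells stably expressing hCAR and a CYP2B6-2.2kb reporter were plated and pre-incubated 4 hr at 37 C/5% CO2, then given compounds at 15 concentrations plus 50 nM CITCO (final). After 23 hr, viability was read by CellTiter-Fluor fluorescence.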

[8] = qHTS assay to identify small molecule antagonists of the estrogen related receptor signaling pathway with the pleiotropic PPARgamma coactivator (PGC) from Tox21 10K library - cell viability counter screen (AID 1224840; active = well fitted cell-killing curve with a large enough effect in the repeat runs, not every such curve was filed as active; note: nearly all actives have a fitted effect of over 40% in size)
In short: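 PGC/ERR cells were seeded at 2,000 cells/well and left 6 hours at 37 C/5% CO2 before pin-tool addition of compounds in DMSO. After 17.5 hours at 37 C, CellTiter-Fluor was added and fluorescence read 30 minutes later.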

[9] = target: Thyrotropin receptor (Homo sapiens) (UniProt P16473); assay: qHTS assay to identify small molecule agonists of the thyroid stimulating hormone receptor (TSHR) signaling pathway (AID 1224843; calls by dose curve; note: nearly all actives have a fitted effect of over 45% in size)
In short: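 TSHR-expressing HEK293 cells (800 per well) were exposed to compounds for 30 min at room temperature. cAMP was then detected by HTRF competition with cAMP-d2 and anti-cAMP cryptate, read after 1 h at room temperature. Fifteen concentrations, triplicate.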

[10] = qHTS assay to identify small molecule agonists of H2AX (AID 1224845; active = well fitted activation curve with a large enough effect in the signal ratio in the repeat runs, not every such curve was filed as active; the % refers to the signal ratio)
In short: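 Wild-type CHO-K1 cells plated overnight, then exposed 3 hr at 37C to compounds at 15 concentrations (0.76% DMSO). Lysed, then HTRF anti-pH2AX(S139)-cryptate/anti-H2AX-d2 detection after 24 hr at room temperature; emissions 665 and 620 nm.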

[11] = qHTS assay to identify small molecule agonists of the hypoxia (HIF-1) signaling pathway (AID 1224846; active = well fitted activation curve with a large enough effect in the signal ratio in the repeat runs, not every such curve was filed as active; the % refers to the signal ratio)
In short: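 HRE-bla ME-180 cells (beta-lactamase reporter under hypoxia response element) were plated at 2,000 cells/well in medium with 0.5% dialyzed FBS, rested 5 hrs, then given compounds in DMSO for 17 hrs at 37C, 5% CO2. Reporter induction was read with CCF4-AM FRET substrate.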

[12] = qHTS assay to identify small molecule agonists of H2AX - cell viability counter screen (AID 1224847; calls by dose curve; note: top concentration of the series differs between compounds; nearly all actives have a fitted effect of over 30% in size)
In short: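 Wild-type CHO-K1 cells (10% FBS medium) were plated overnight at 37C, exposed to compounds at 15 concentrations for 3 hr at 37C (0.76% DMSO final), and viability was read as CellTiter-Glo luminescence after 30 min at room temperature.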

[13] = qHTS RealTime-Glo MT Cell Viability Assay in HepG2 cells - 24 hour (AID 1224867); note: nearly all actives have a fitted effect of over 50% in size
In short: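 Viability was tracked continuously by NanoLuc luminescence from prosubstrate reduced by living HepG2 cells, at successive time points over 40 h of compound exposure. Cells with reagent were preincubated 5 h at 37 °C before compound addition.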

[14] = target: Nuclear receptor subfamily 1 group I member 3 (Homo sapiens) (UniProt Q14994); assay: qHTS assay to identify small molecule antagonists of the constitutive androstane receptor (CAR) signaling pathway (AID 1224838); note: nearly all actives have a fitted effect of over 40% in size
In short: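 HepG2 cells stably co-transfected with hCAR and a CYP2B6-2.2kb luciferase reporter were seeded 4 h before compound addition at 15 concentrations. Cells were stimulated with 50 nM CITCO (final) for 24 h at 37 C; luciferase luminescence was then read.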

[15] = qHTS assay to identify small molecule agonists of the hypoxia (HIF-1) signaling pathway - cell viability counter screen (AID 1224844; calls by dose curve; note: nearly all actives have a fitted effect of over 50% in size)
In short: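 HRE-bla ME-180 cells in medium with 0.5% dialyzed FBS were preincubated 5 hrs at 37C, exposed to compounds for 17 hrs, then viability was read as CellTiter-Glo luminescence after 30 min at room temperature, in the reporter wells.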

[16] = target: Nuclear receptor subfamily 1 group I member 3 (Homo sapiens) (UniProt Q14994); assay: qHTS assay to identify small molecule agonists of the constitutive androstane receptor (CAR) signaling pathway (AID 1224839); note: nearly all actives have a fitted effect of over 15% in size; note: potency is the fitted concentration of half-maximal effect;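 for activation: HepG2 cells stably carrying human CAR and a CYP2B6 luciferase reporter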
In short: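 HepG2 cells stably expressing hCAR and a CYP2B6-2.2kb luciferase reporter were treated with compounds at 15 concentrations plus 0.75 uM PK11195 (final) for 24 h at 37 C; luminescence was read after ONE-Glo addition.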

[17] = qHTS assay to identify small molecule antagonists of the estrogen related receptor signaling pathway with the pleiotropic PPARgamma coactivator (PGC) from Tox21 10K library (AID 1224841; call rule not given here; note: actives are mostly falling curves and most rising ones were filed inactive; nearly all actives have a fitted effect of over 50% in size)
In short: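 PGC/ERR reporter cells were seeded at 2,000 cells/well and held 6 hours at 37 C/5% CO2 before pin-tool addition of compounds in DMSO. After 18 hours at 37 C, One-Glo was added and luminescence read after 30 minutes at room temperature.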

[18] = qHTS assay to identify small molecule agonists of the estrogen related receptor signaling pathway with the pleiotropic PPARgamma coactivator (PGC) from Tox21 10K library (AID 1224842); note: nearly all actives have a fitted effect of over 15% in size
In short: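 PGC/ERR reporter cells (NTP line) were seeded 2,000 per well, rested 6 h at 37 C/5% CO2, then pin-dosed with compounds in DMSO for 18 h at 37 C; luciferase read by One-Glo luminescence after 30 min at room temperature.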

[19] = qHTS assay to identify small molecule agonists of the estrogen related receptor (ERR) signaling pathway from Tox21 library (AID 1224849; calls by dose curve; note: nearly all actives have a fitted effect of over 15% in size); settings: ERR reporter cell line, ONE-Glo luciferase, 18 h; at 92.4 µM (top of the series) unless noted
In short: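 ERR reporter cell line (NTP) seeded, rested 6 h at 37 C/5% CO2, then pinned with Tox21 compounds in DMSO. After 18 h at 37 C, ONE-Glo luciferase luminescence was read following 30 min at room temperature.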

[20] = qHTS assay to identify small molecule antagonists of the estrogen related receptor (ERR) signaling pathway from Tox21 library (AID 1224848); note: nearly all actives have a fitted effect of over 50% in size
In short: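 Cells: ERR line, 2,000/well; 6 h preincubation 37 C/5% CO2. Cpd in DMSO via pin tool; 18 h, 37 C. ONE-Glo, 30 min RT, luminescence.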
% is set by controls: 0 for no effect and ±100 for the full control effect.

Sequence of Nuclear receptor subfamily 1 group I member 3 (Homo sapiens) (Q14994 whole entry, looked up): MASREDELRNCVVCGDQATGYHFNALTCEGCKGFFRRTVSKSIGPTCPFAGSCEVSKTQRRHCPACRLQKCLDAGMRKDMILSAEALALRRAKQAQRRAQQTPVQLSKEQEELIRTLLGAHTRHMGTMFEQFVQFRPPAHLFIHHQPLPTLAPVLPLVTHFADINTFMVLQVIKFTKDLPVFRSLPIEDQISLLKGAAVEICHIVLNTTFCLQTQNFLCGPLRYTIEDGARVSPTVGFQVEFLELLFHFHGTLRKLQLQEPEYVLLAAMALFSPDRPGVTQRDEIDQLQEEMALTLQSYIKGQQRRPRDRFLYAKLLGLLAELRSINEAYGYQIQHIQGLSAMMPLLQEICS
Sequence of Thyrotropin receptor (Homo sapiens) (P16473 whole entry, looked up): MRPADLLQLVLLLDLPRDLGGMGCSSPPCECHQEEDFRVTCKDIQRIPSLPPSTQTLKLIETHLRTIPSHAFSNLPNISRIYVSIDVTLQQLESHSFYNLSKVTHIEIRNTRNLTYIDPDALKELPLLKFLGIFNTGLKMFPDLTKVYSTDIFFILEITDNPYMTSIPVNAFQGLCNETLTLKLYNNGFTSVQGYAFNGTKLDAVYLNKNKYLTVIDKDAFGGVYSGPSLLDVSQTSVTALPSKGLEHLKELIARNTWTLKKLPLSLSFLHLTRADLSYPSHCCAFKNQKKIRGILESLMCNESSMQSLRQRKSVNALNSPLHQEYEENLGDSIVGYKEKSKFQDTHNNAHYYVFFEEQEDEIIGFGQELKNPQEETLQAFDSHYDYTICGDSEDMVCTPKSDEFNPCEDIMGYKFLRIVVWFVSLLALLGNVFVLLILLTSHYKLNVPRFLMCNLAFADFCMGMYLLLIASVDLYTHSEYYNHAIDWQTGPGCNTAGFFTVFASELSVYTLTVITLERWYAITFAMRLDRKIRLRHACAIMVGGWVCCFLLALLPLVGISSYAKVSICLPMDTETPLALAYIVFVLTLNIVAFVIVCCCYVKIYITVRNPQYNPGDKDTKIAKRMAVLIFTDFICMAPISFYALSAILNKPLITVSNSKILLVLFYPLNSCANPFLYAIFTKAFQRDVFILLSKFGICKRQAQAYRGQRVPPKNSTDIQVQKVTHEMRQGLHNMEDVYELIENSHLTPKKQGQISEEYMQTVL
Sequence of Luciferin 4-monooxygenase (Photinus pyralis) (P08659 whole entry, looked up): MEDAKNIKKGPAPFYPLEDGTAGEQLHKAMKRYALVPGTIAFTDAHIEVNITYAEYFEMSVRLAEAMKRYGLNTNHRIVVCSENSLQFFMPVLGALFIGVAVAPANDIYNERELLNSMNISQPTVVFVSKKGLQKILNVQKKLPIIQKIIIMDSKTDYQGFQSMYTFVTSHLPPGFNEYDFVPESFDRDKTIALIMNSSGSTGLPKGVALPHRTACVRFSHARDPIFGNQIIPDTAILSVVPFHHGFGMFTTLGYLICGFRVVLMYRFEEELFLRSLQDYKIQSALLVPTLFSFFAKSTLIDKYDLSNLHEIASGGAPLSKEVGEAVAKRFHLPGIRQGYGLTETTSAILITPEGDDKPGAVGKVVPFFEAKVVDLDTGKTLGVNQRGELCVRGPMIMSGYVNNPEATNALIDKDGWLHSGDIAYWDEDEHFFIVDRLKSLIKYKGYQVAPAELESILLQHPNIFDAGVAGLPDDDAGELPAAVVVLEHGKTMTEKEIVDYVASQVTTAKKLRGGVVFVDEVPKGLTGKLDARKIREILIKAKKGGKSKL

COc1cc(S(N)(=O)=O)cc(C(=O)O)c1OC
inactive: outcome [1] | outcome [2] | Potency [3] | outcome [4] | Potency [5] | outcome [6] | outcome [7] | outcome [8] | Potency [9] | outcome [10] | outcome [11] | outcome [12] | outcome [13]

O=C(c1ccccc1)c1cccc(O)c1
inactive: outcome [1] | outcome [2] | Potency [3] | outcome [4] | Potency [5] | outcome [6] | outcome [14] | outcome [8] | Potency [9] | outcome [15] | outcome [10] | outcome [11] | outcome [13]

CCCCCCCCC1CO1 (configuration not stated)
inactive: outcome [1] | outcome [2] | Potency [3] | outcome [4] | Potency [5] | outcome [6] | outcome [14] | Potency [16] | outcome [8] | Potency [9] | outcome [15] | outcome [10] | outcome [11] | outcome [12] | outcome [13]

CCCCCCCCCCCCCC(=O)OCC
inactive: outcome [1] | outcome [2] | Potency [3] | outcome [4] | Potency [5] | outcome [6] | outcome [14] | Potency [16] | outcome [8] | Potency [9] | outcome [15] | outcome [10] | outcome [11] | outcome [12] | outcome [13]

CN(C)CCc1c[nH]c2ccc(CS(=O)(=O)N3CCCC3)cc12
inactive: outcome [1] | outcome [2] | Potency [3] | outcome [4] | Potency [5] | outcome [6] | Potency [16] | outcome [8] | Potency [9] | outcome [15] | outcome [10] | outcome [11] | outcome [12] | outcome [13]

Cc1ccc(Br)cc1
inactive: outcome [1] | outcome [2] | Potency [3] | outcome [4] | Potency [5] | outcome [6] | outcome [14] | Potency [16] | outcome [8] | Potency [9] | outcome [15] | outcome [10] | outcome [12] | outcome [13]

CC(=O)OCC(=O)[C@@]1(O)CC[C@H]2[C@@H]3CCC4=CC(=O)C=C[C@]4(C)[C@H]3[C@@H](O)C[C@@]21C
inactive: outcome [1] | outcome [2] | Potency [3] | outcome [4] | Potency [5] | outcome [6] | outcome [7] | outcome [8] | outcome [15] | outcome [10] | outcome [12] | outcome [13]

CN1CCN(C(=O)C2CCCCC2)CC1
inactive: outcome [1] | outcome [2] | Potency [3] | outcome [4] | Potency [5] | outcome [6] | outcome [14] | Potency [16] | outcome [8] | Potency [9] | outcome [15] | outcome [10] | outcome [11] | outcome [12] | outcome [13]

CC(C)OC(=O)C(C(=O)OC(C)C)=C1SC=CS1
active: Potency [16] 13.3 µM
inactive: outcome [1] | outcome [2] | Potency [3] | outcome [4] | Potency [5] | outcome [6] | outcome [14] | outcome [8] | Potency [17] | Potency [18] | Potency [9] | outcome [15] | outcome [10] | activity change, positive = activation [19] -19.5% [at 42.5 µM] | outcome [13]

Cc1cccc(N)n1
inactive: outcome [1] | outcome [2] | Potency [3] | outcome [4] | Potency [5] | outcome [6] | outcome [7] | outcome [8] | Potency [9] | outcome [10] | outcome [11] | outcome [12] | outcome [13]

N#Cc1cc(NC(=O)C(=O)O)c(Cl)c(NC(=O)C(=O)O)c1
inactive: outcome [1] | outcome [2] | Potency [3] | outcome [4] | Potency [5] | outcome [6] | outcome [7] | outcome [8] | Potency [9] | outcome [10] | outcome [11] | outcome [12] | outcome [13]

CCCCCCCCCCCCCCCC(=O)OC
inactive: activity change, negative = cytotoxicity [1] 3.42% [at 19 µM] | activity, negative = inhibition [2] -7.57% [at 19 µM] | Potency [3] | viability change, negative = cytotoxic [4] 2.97% [at 19 µM] | activity change, negative = inhibition [5] 0.26% [at 23.6 µM] | viability change, negative = cytotoxic [6] -0.61% [at 19 µM] | activation [16] -1.6% [at 19 µM] | viability change, negative = cytotoxic [8] 5.32% [at 19 µM] | activation [9] -0.158% [at 19 µM] | activity change, negative = cytotoxicity [15] 9.89% [at 15.8 µM] | activation (H2AX phosphorylation) [10] 4.71% [at 31.6 µM] | activity change, negative = cytotoxicity [12] -4.52% [at 31.6 µM] | activity change, negative = cytotoxicity [13] -0.801% [at 15.8 µM]

CCCC(=O)OC
inactive: outcome [1] | outcome [2] | Potency [3] | outcome [4] | Potency [5] | outcome [6] | outcome [7] | outcome [8] | Potency [9] | outcome [15] | outcome [10] | outcome [13]

NNC(=O)OCc1ccccc1
inactive: outcome [1] | outcome [2] | Potency [3] | outcome [4] | Potency [5] | outcome [6] | outcome [8] | Potency [17] | Potency [18] | Potency [9] | outcome [15] | outcome [10] | outcome [11] | outcome [12] | outcome [20] | activity change, positive = activation [19] -10.3% | outcome [13]

CC(C)C(=O)Nc1cccc(C2CN3CCSC3=N2)c1 (configuration not stated)
inactive: outcome [1] | outcome [2] | Potency [3] | outcome [4] | Potency [5] | outcome [6] | outcome [7] | outcome [8] | Potency [9] | outcome [10] | outcome [11] | outcome [12] | outcome [13]

Cc1cc2c(cc1CC(=O)c1sccc1S(=O)(=O)Nc1onc(C)c1Cl)OCO2
inactive: outcome [1] | outcome [2] | Potency [3] | outcome [4] | Potency [5] | outcome [6] | outcome [14] | Potency [16] | outcome [8] | outcome [15] | outcome [10] | outcome [11] | outcome [12] | outcome [13]
